Test results: the supplement of paper PMC10646978
± gives the standard deviation.

Experiments:
Conditions in all cases: modulator concentration 10 µM
[1] = test system: RAW-Dual (murine macrophage reporter line); assay: NF-kB reporter (SEAP) activity fold change vs agonist alone; higher = enhanced NF-kB activity
Outline: (§1)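 Overnight stimulation with a PRR agonist followed pre-incubation for 1 hour at 37 °C with compound at 10 μM final. This was done in RAW-Dual murine macrophage reporter cells seeded at 50 000 per well in 384-well plates. NF-κB (SEAP, QUANTI-Blue absorbance at 620 nm) and IRF (Lucia luciferase, QUANTI-Luc luminescence) were read from the supernatant. Each reporter's fold change relative to the mean agonist-only control on the same plate was averaged over replicate plates.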

[2] = test system: RAW-Dual (murine macrophage reporter line); assay: IRF reporter (Lucia luciferase) activity fold change vs agonist alone; higher = enhanced IRF activity
Outline: as §1

[3] = test system: RAW-Dual (murine macrophage reporter line); assay: viability score (confluency relative to resting cells, overnight) (fraction); higher = more viable, active = viable (0.7 or more)
Outline: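 Overnight exposure to 10 μM final compound was carried out on RAW-Dual macrophages in 384-well plates. IncuCyte software generated two confluency masks over all wells imaged with IncuCyte. The viability score gives confluency in relation to resting cells. A compound met the cutoff if each mask exceeded 70% of resting cells.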

[4] = agonist: CpG ODN 1826 0.5 ug/mL

Row | SMILES | NF-kB reporter [1, 4] | NF-kB reporter ([1]; agonist: LPS 0.1 ug/mL) | NF-kB reporter ([1]; agonist: MPLA […]) | IRF reporter ([2]; agonist: 3'3'-cGAMP 10 ug/mL) | IRF reporter ([2]; agonist: LPS 0.1 ug/mL) | IRF reporter ([2]; agonist: MPLA […]) | viability score [3]
1 | O=C(Cn1nc(S(=O)(=O)c2cccc(F)c2)ccc1=O)N1CCc2ccccc2C1 | 1.03 ± 0.097 | 1.07 ± 0.085 | 0.921 ± 0.053 | 1.02 ± 0.051 | 1.29 ± 0.1 | 1.14 ± 0.21 | 1 (active)
2 | CN(C)CCCN1c2ccccc2Sc2ccc(Cl)cc21 [Prestw-64] | 0.227 ± 0.066 | 1.1 ± 0.059 | 1.94 ± 0.12 | 0.71 ± 0.037 | 2.26 ± 0.33 | 2.24 ± 0.35 | 0.634 (inactive)
3 | Cc1[nH]c2ccc(Br)cc2c(=O)c1CN1CCCCC1 | 0.828 ± 0.092 | 0.97 ± 0.054 | 0.899 ± 0.054 | 0.951 ± 0.035 | 1.25 ± 0.17 | 0.92 ± 0.091 | 1 (active)
4 | CC(C)N(C(=O)c1ccc(C(=O)NCc2ccc(S(N)(=O)=O)cc2)cc1)C(C)C | 0.974 ± 0.057 | 1.07 ± 0.079 | 0.909 ± 0.072 | 0.961 ± 0.033 | 1.51 ± 0.12 | 1.21 ± 0.18 | 1 (active)
5 | CCC(=O)Nc1ccc(NC(=O)c2ccc([N+](=O)[O-])cc2)cc1 | 0.982 ± 0.086 | 1.05 ± 0.072 | 0.991 ± 0.14 | 0.978 ± 0.054 | 1.43 ± 0.12 | 1.12 ± 0.075 | 1.01 (active)
6 | Cc1cc(OCC(O)CN2CCCCC2C)cc(C)c1Cl.Cl (stereo not given) | 0.79 ± 0.15 | 0.97 ± 0.08 | 0.796 ± 0.048 | 0.955 ± 0.048 | 1.2 ± 0.17 | 1.25 ± 0.23 | 0.923 (active)
7 | COc1cccc(NC(=O)CN(c2cccc(Br)c2)S(C)(=O)=O)c1 | 0.906 ± 0.085 | 0.998 ± 0.074 | 0.919 ± 0.036 | 0.848 ± 0.092 | 0.937 ± 0.11 | 0.876 ± 0.078 | 0.998 (active)
8 | CC(=O)N1CCN(c2ccc(OCC3COC(Cn4ccnc4)(c4ccc(Cl)cc4Cl)O3)cc2)CC1 (stereo not given) | 0.669 ± 0.058 | 1.1 ± 0.085 | 1.08 ± 0.023 | 1.07 ± 0.059 | 1.14 ± 0.12 | 1.18 ± 0.11 | 0.92 (active)
9 | CCOC(=O)C1=C(COCCN)NC(C)=C(C(=O)OC)C1c1ccccc1Cl (stereo not given) | 0.533 ± 0.055 | 0.899 ± 0.052 | 1.55 ± 0.14 | 1.58 ± 0.1 | 1.34 ± 0.12 | 1.13 ± 0.095 | 0.589 (inactive)
10 | Br.O=S(=O)(c1ccc(-c2csc(Nc3ccc(Br)cc3)n2)cc1)N1CCCC1 | 0.814 ± 0.063 | 1.08 ± 0.099 | 0.858 ± 0.065 | 1.03 ± 0.034 | 1.37 ± 0.1 | 1.2 ± 0.16 | 1.01 (active)
11 | Cc1ccc(C2(c3ccc(C)cc3)CC2C(=O)Nc2ccncc2)cc1 (stereo not given) | 0.811 ± 0.095 | 0.865 ± 0.076 | 0.908 ± 0.033 | 0.764 ± 0.045 | 1.04 ± 0.09 | 1.02 ± 0.074 | 1 (active)
12 | CCN(CC)Cc1ccc(Nc2ccnc3cc(Cl)ccc23)cc1O.Cl.Cl | 0.998 ± 0.1 | 0.874 ± 0.065 | 0.908 ± 0.085 | 0.988 ± 0.055 | 1.09 ± 0.19 | 1.04 ± 0.16 | 1.04 (active)
13 | Cc1cccc(OCC(=O)Nc2cccc([N+](=O)[O-])c2)c1C | 0.982 ± 0.16 | 1.17 ± 0.14 | 1.03 ± 0.11 | 0.947 ± 0.028 | 1.21 ± 0.23 | 1.24 ± 0.21 | 0.974 (active)
14 | Cn1cnc2c(F)c(Nc3ccc(Br)cc3F)c(C(=O)NOCCO)cc21 | 0.822 ± 0.071 | 0.65 ± 0.052 | 0.666 ± 0.04 | 0.777 ± 0.045 | 1.17 ± 0.23 | 1.35 ± 0.45 | 0.248 (inactive)
15 | CN(C)C1C(O)=C(C(N)=O)C(=O)C2(O)C(O)=C3C(=O)c4c(O)cccc4C(C)(O)C3CC12.Cl (stereo not given) | 1.11 ± 0.097 | 1 ± 0.053 | 1.01 ± 0.021 | 0.844 ± 0.056 | 0.937 ± 0.1 | 0.921 ± 0.072 | 1 (active)
16 | O=C(O)c1cc(NC(=O)c2ccc(Cl)c([N+](=O)[O-])c2)cc(C(=O)O)c1 | 1.08 ± 0.11 | 0.973 ± 0.064 | 1.02 ± 0.045 | 1.03 ± 0.19 | 1.04 ± 0.088 | 1.08 ± 0.17 | 1 (active)
17 | CN1CCN(CC(=O)N2c3ccccc3C(=O)Nc3cccnc32)CC1.Cl.Cl | 1.49 ± 0.35 | 1.03 ± 0.1 | 1.15 ± 0.077 | 0.96 ± 0.036 | 1.08 ± 0.12 | 1.06 ± 0.15 | 0.984 (active)
18 | NC(=S)c1cc2ccc(O)cc2oc1=O | 0.808 ± 0.16 | 1.01 ± 0.082 | 2.26 ± 1.2 | 0.925 ± 0.043 | 0.979 ± 0.12 | 1.05 ± 0.11 | 1.01 (active)
19 | CC(C)CC(C(=O)Nc1ccc(Cl)cc1)N1C(=O)c2ccccc2C1=O (stereo not given) | 1.01 ± 0.17 | 0.982 ± 0.085 | 0.938 ± 0.089 | 0.988 ± 0.053 | 1.15 ± 0.21 | 1.21 ± 0.2 | 0.6 (inactive)
20 | COC(CNC(=O)C(C)(C)Oc1ccc(Cl)cc1)c1cccc(F)c1 (stereo not given) | 1.27 ± 0.39 | 1.07 ± 0.055 | 1.14 ± 0.081 | 0.96 ± 0.035 | 0.959 ± 0.16 | 1.04 ± 0.18 | 0.973 (active)
21 | CC(=O)C1CCC2C3CC=C4CC(O)CCC4(C)C3CCC12C (stereo not given) | 1.19 ± 0.29 | 1.1 ± 0.12 | 1.13 ± 0.074 | 0.887 ± 0.03 | 1.28 ± 0.16 | 1.32 ± 0.16 | 0.986 (active)
22 | COC(=O)Nn1cnnc1 | 1.03 ± 0.17 | 1.08 ± 0.087 | 0.97 ± 0.095 | 0.984 ± 0.025 | 1.25 ± 0.22 | 1.39 ± 0.24 | 1 (active)
23 | CCCC1CC(C(=O)NC(C(C)O)C2OC(SC)C(O)C(O)C2O)N(C)C1.Cl (stereo not given) | 0.947 ± 0.073 | 0.93 ± 0.072 | 0.924 ± 0.099 | 0.956 ± 0.031 | 1.24 ± 0.11 | 1.32 ± 0.17 | 1.04 (active)
24 | CCS(=O)(=O)c1ccc(-c2ccc(NC(=O)c3cccc(OC)c3OC)cc2)nn1 | 0.914 ± 0.059 | 0.977 ± 0.1 | 1.01 ± 0.1 | 1.05 ± 0.053 | 1.2 ± 0.26 | 1.36 ± 0.4 | 0.955 (active)
25 | O=C(O)c1ccc(NC(=O)c2cccc(F)c2)cc1 | 1.09 ± 0.091 | 1.01 ± 0.1 | 0.962 ± 0.061 | 0.963 ± 0.035 | 1.08 ± 0.056 | 0.994 ± 0.18 | 0.998 (active)
